About 83,000 compounds went through this panel and 20% of them were active in at least one assay; those are over-represented in the sample as a whole.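 Note: values are percent growth. 100 is the growth of untreated cells, values between 100 and 0 indicate rising inhibition; between -100 and 0 indicates cell death.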 Values without a mark were called inactive. Calls of active or inactive are those of the source. How the source made its calls: active means growth percent below 10; inactive means the rest.
Legend:
Assay in all cases: NCI-60 one-dose screen, 48 h (100 = growth as untreated, 0 = no growth, -100 = all killed)
Settings in all cases: 10 µM unless noted
[1] = system: SR leukemia
[2] = system: RPMI-8226 leukemia
[3] = system: OVCAR-8 ovarian
[4] = system: OVCAR-5 ovarian
[5] = system: OVCAR-4 ovarian
[6] = system: SK-OV-3 ovarian
[7] = system: IGROV1 ovarian
[8] = system: OVCAR-3 ovarian
[9] = system: HS 578T breast
[10] = system: NCI/ADR-RES ovarian

Structure (SMILES) | growth [1] | growth [2] | growth [3] | growth [4] | growth [5] | growth [6] | growth [7] | growth [8] | growth [9] | growth [10]
CCn1cc(C(=O)O)c(=O)c2cc(F)c(N3CCN(CC(=O)Nc4ccc(C(C)=O)cc4)CC3)cc21 | 91.9% | 106% | 100% | 107% | 113% | 99.9% | 102% | 111% | 101% | 97.1%
CC(C)(CCN=C(N)Nc1ccccn1)c1ccc(C(F)(F)F)cc1 | -41.3% (active) | -46.9% (active) | 15.7% | 37.4% | 22.3% | 42.5% | 11.9% | 32.1% | – | 31.4%
O=C(Nc1cccc(-n2ccc3c(NC(=O)c4ccccc4)ncnc32)c1)Nc1ccc(Cl)c(C(F)(F)F)c1 | 17.7% | 16.2% | 25.9% | 48.1% | 64.4% | 52.2% | 32.5% | 26.1% | – | 34.8%
O=C(Nc1ccc(F)cc1)Nc1ccc(Cl)c([N+](=O)[O-])c1 | 31.8% | -28% (active) | 17.8% | 44.3% | 16.5% | 34% | 22.4% | 10.1% | 55.8% | 14.1%
O=C(Nc1ccc(-n2ccc3c(NC(=O)c4ccccc4)ncnc32)cc1)Nc1cccc(Cl)c1Cl | 21.8% | 10.2% | 13.4% | 17.5% | -74.3% (active) | -14.8% (active) | -3.19% (active) | -41.7% (active) | – | 4.77% (active)
COc1ccc(-c2nn(-c3ccc(NC(=O)Nc4cc(C(F)(F)F)cc(C(F)(F)F)c4)cc3)cc2-c2ccncc2)cc1Cl | 1.23% (active) | -29.3% (active) | 12.9% | 17.7% | 47% | 22.9% | 26.3% | 3.27% (active) | – | 14%
Cc1ccc(/C=C2/C(=O)Nc3cc(Cl)c(-c4csc(N)n4)cc32)cc1 | 23.9% | 50% | 82.6% | 102% | 68.7% | 77.7% | 59.7% | 59.8% | 63.7% | 82.9%
O=C(NCCNc1nccc(-c2c(-c3cccc(O)c3)nc3sccn23)n1)c1ccc(N2CCOCC2)c(C(F)(F)F)c1 | 76.1% | 58.8% | 72.8% | 91.2% | 105% | 66.4% | 54.3% | 89.1% | – | 95.4%
Clc1ccc2c(NCCNc3nc(Cl)nc4ccccc34)ccnc2c1 | -27.3% (active) | -50.7% (active) | -62.5% (active) | -49.9% (active) | -72% (active) | -80.4% (active) | -85% (active) | -78% (active) | -41.9% (active) | 38.5%
Cc1ccc(-c2nc3c(N=Nc4ccc(S(N)(=O)=O)cc4)c(N)nn3c(N)c2C#N)cc1 | 28.9% | -16.4% (active) | 44.1% | 78.7% | 52.2% | 63.8% | 37.4% | 23.6% | 39.4% | 99.9%
C#C[C@@]1(O)[C@@H](CO)O[C@@H](n2cc(Br)c3c(Cl)ccnc32)[C@@H]1O | 22.4% | 0.227% (active) | -42.5% (active) | 40.8% | 26.9% | 42.1% | 61% | -9.54% (active) | – | 0.838% (active)
C=C1C(=O)O[C@H]2[C@H]1CC/C(COC(=O)c1ccc3ccccc3c1)=C\CC[C@@]1(C)O[C@@H]21 | -19.4% (active) | -39.3% (active) | -21.4% (active) | -52.9% (active) | -36.7% (active) | 82.6% | -75.1% (active) | -93.1% (active) | 3.13% (active) | -37.7% (active)
O=C(C[n+]1cccc(Br)c1)c1ccc2c(c1)CCCC2 | 99.3% | 96% | 108% | 96.2% | 114% | 89.7% | 101% | 99.9% | 105% | 102%
O=C(Nc1ccc(-n2cc(-c3ccncc3)c(-c3ccc(O)c(Cl)c3)n2)cc1)c1cc(C(F)(F)F)cc(C(F)(F)F)c1 | 58.8% | 27.9% | 69.5% | 70.9% | 85.9% | 84% | 61.4% | 49.8% | – | 67.2%
CC12CCC3C(CCC4CC(O)CCC43C)C1C/C(=C/O)C(=O)O2 (stereo not given) | 96.1% | 91.3% | 104% | 111% | 134% | 105% | 105% | 103% | – | 108%
CS(=O)(=O)Nc1cccc(-c2ccc3ncnc(Nc4ccc(F)c(Cl)c4)c3c2)c1 | -2.28% (active) | 18.4% | 29% | 49.1% | 37% | -10.8% (active) | -3.89% (active) | 25.9% | 11.5% | 39.2%
CCCC(C)(C)COC(=O)c1cccc(N)c1 | 92.8% | 108% | 84.2% | 114% | 117% | 94.1% | 103% | 102% | 99.3% | 102%
O=C1/C(=C/c2cccc3cnccc23)Cc2cc(F)ccc21 | 84.6% | 85.9% | 96.1% | 108% | 77% | 76.9% | 85.9% | 109% | 109% | 90.7%
CCOC(=O)c1noc2c1CCc1c-2cn(Cc2ccc(OC)cc2)c1-c1cc(OC)c(OC)c(OC)c1 | 17.8% | 24.7% | 32.6% | 71.2% | 63.2% | 65.3% | 33.2% | 3.47% (active) | – | 21.9%
COc1ccccc1S(=O)(=O)Nc1ccc2c3c(cc(-c4cnn(C)c4)nc13)C(=O)N2C | 46.1% | -4.77% (active) | 47.1% | 54.1% | 51% | 14.8% | 18.4% | 34.1% | 23.8% | 35.9%
CCCCCn1ncc(-c2c(O)c(O)cc3c(O)c(-c4c(C)cc5c(-c6cnn(CCCCC)n6)c(O)c(O)cc5c4O)c(C)cc23)n1 | -29.1% (active) | 0.346% (active) | 8.04% (active) | 32.3% | 34.6% | -0.985% (active) | 13.2% | 8.42% (active) | – | 2.37% (active)
COc1ccc(N)c(S)c1 | 103% | 95.9% | 90.6% | 104% | 96% | 85% | 94.9% | 110% | 102% | 98.4%
COc1cc(/C=C/C(=O)c2ccc(Oc3ncnc4ccccc34)cc2)cc(OC)c1OC | 38.1% | 24.3% | 74.9% | 88.2% | 73.6% | 83.6% | 66.5% | 35.6% | 97.1% | 70.3%
COc1cc(C(=O)NNC(=O)c2ccccc2C(=O)O)cc(OC)c1OC | -10.9% (active) | 10.8% | 39.5% | 84.5% | 77.7% | 52% | 50.2% | 29% | 67.8% | 37.7%
O=C(Nc1ccc(Cl)c(Cl)c1)Nc1ccc(Cl)c([N+](=O)[O-])c1 | -25.2% (active) | -36.2% (active) | 10.9% | 11.9% | 27.1% | -11.7% (active) | 15.8% | 6.38% (active) | 7.04% (active) | -7.67% (active)
O=C(O)c1ccc(-n2cc(/C=N/Nc3ccc(Cl)cc3)c(-c3ccc(F)c(F)c3)n2)cc1 | 68.9% | 24% | 86.6% | 83.7% | 80.3% | 100% | 79.2% | 75.2% | 84.5% | 73.1%
O=S(=O)(Nc1cccc2cc(OS(=O)(=O)c3ccccc3)ccc12)c1ccccc1 | 25.5% | 62.1% | 75.2% | 91% | 71.3% | 61.8% | 72.5% | 66.1% | 57.3% | 46.2%
